According to ChEMBL document CHEMBL3988442, “University of Dundee, Small-Polar-MMV Screening Library” (2021):
Out of some 48,000 compounds screened, about 13,000 (27%) showed an effect of 50% or more. This is one part of the list.

What follows are molecules tested on Wolbachia pipientis (assay: Anti-Wolbachia Cell-Based Screen). Details: 5 µM.
Assay type: functional
Parameters: scale not given: in the data most compounds retested in dose-response had high values

Question: `O=C(Cc1ccsc1)N1CCN(CC2CC2)c2ncccc2C1.O=C(O)C(F)(F)F` was tested. Which “Percent Effect” value did it give?
Answer: -24.66%

Question: For `Cc1occc(=O)c1OCc1noc(C(=O)NCC2CC2)n1`, which “Percent Effect” value is on record?
Answer: 118%

Question: How did the “Percent Effect” value turn out when `Cc1c(Br)cccc1C(=O)NCCC1CCCNC1.Cl` (stereo not given) was run?
Answer: 6.591%

Question: `CCS(=O)(=O)N1CCc2ncnc(C)c2CC1` was tested. Which “Percent Effect” value did it give?
Answer: -1.649%

Question: How did the “Percent Effect” value turn out when `CCOc1ccccc1-c1cc(N)[nH]n1.Cl` was run?
Answer: 107%

Question: Which “Percent Effect” value does the source give for `CS(=O)(=O)N1C[C@@H]2CC[C@H](C1)N(Cc1ccc3nsnc3c1)C2` here?
Answer: 5.437%

Question: Which “Percent Effect” value does the source give for `Cn1ncnc1NCc1ccccc1Cl` here?
Answer: 98%

Question: `CC(=O)N1CC[C@H]2C(=O)N(c3ccsc3)CCO[C@H]2C1` was tested. Which “Percent Effect” value did it give?
Answer: -22.82%

Question: Which “Percent Effect” value does the source give for `O=C(c1cnccn1)N1CCc2onc(CN3CCCC3)c2C1` here?
Answer: 10.5%

Question: How did the “Percent Effect” value turn out when `CSCCNC(=O)c1cc(Br)cn1C(C)C` was run?
Answer: -6.324%

Question: How did the “Percent Effect” value turn out when `CCNC(=O)NC(C)(C)C(=O)NCCc1csc2ccccc12` was run?
Answer: 9.687%

Question: With `CCn1cnnc1C1CCN(C(=O)c2ccc(Cl)s2)CC1` as the molecule, how does the “Percent Effect” value read?
Answer: 1.567%

Question: `CNC(=O)[C@H]1C[C@@H]2CN(S(=O)(=O)c3ccccc3)C[C@@H]2N1C.O=C(O)C(F)(F)F` was tested. Which “Percent Effect” value did it give?
Answer: -12.02%

Question: Which “Percent Effect” value does the source give for `OC(CN1CCC(c2ccn[nH]2)CC1)c1cccc(F)c1` (stereo not given) here?
Answer: -8.538%

Question: With `c1ccc(OCCCN2CCN(c3ccc4nncn4n3)CC2)cc1` as the molecule, how does the “Percent Effect” value read?
Answer: 7.239%

Question: `c1cc(N2CCCCC2)ccc1-c1noc(CN2CCOCC2)n1` was tested. Which “Percent Effect” value did it give?
Answer: 101.7%

Question: `CCc1cnc(CNC(=O)NCCCO)s1` was tested. Which “Percent Effect” value did it give?
Answer: 97.97%

Question: Which “Percent Effect” value does the source give for `Cc1ccc(-c2noc(CN3CCOC(CN(C)C)C3)n2)cc1F` (stereo not given) here?
Answer: -11.04%

Question: For `CCNC(=O)C1CCCN(c2cccc(C(F)(F)F)n2)C1` (stereo not given), which “Percent Effect” value is on record?
Answer: 5.494%

Question: With `CN(Cc1n[nH]c2c1CCC2)C(=O)c1cccc(CCC(C)(C)O)c1` as the molecule, how does the “Percent Effect” value read?
Answer: 10.18%

Question: For `Cc1ccc(C(=O)NC2CC2)c(-n2cnnn2)c1C`, which “Percent Effect” value is on record?
Answer: 120.6%

Question: Which “Percent Effect” value does the source give for `Cn1cc(CN2C[C@@H]3COC[C@]3(CNC(=O)c3ccco3)C2)cn1.O=C(O)C(F)(F)F` here?
Answer: -7.864%

Question: How did the “Percent Effect” value turn out when `CC(C1CC1)N(C)C(=O)CCn1cccn1` (stereo not given) was run?
Answer: -12.77%

Question: `Cc1nc(C)n(CC2CN(c3ncccn3)Cc3nccn3C2)n1` (stereo not given) was tested. Which “Percent Effect” value did it give?
Answer: 9.978%

Question: With `Cc1ccc(C(=O)O)cc1-c1cccc2c1CCNC2` as the molecule, how does the “Percent Effect” value read?
Answer: 128.8%

Question: How did the “Percent Effect” value turn out when `CN(C)CCn1ccnc1C1CCN(C(=O)CCC(F)(F)F)CC1` was run?
Answer: -12.98%

Question: How did the “Percent Effect” value turn out when `Cc1nc(CN2C(=O)CC[C@@H]3[C@H]2CCN3C2CCOC2)cs1.O=C(O)C(F)(F)F` (stereo not given in full) was run?
Answer: 91.6%

Question: `Cc1cc(F)ccc1N1CCCC(NS(=O)(=O)CCCF)C1=O` (stereo not given) was tested. Which “Percent Effect” value did it give?
Answer: -6.348%

Question: `CN(C)CCN(C)C(=O)c1cn(CC2CCCCC2)nn1` was tested. Which “Percent Effect” value did it give?
Answer: 101.9%

Question: Which “Percent Effect” value does the source give for `c1cnn(CC2CCCN2Cc2noc(C3CC3)n2)c1` (stereo not given) here?
Answer: 88.48%

Question: How did the “Percent Effect” value turn out when `Clc1cccc2c3c([nH]c12)CCN(Cc1cc2n(n1)CCCNC2)C3` was run?
Answer: -3.179%

Question: Which “Percent Effect” value does the source give for `Cn1cc(NC(=O)N2CCC(CN3CCCC3)CC2)ccc1=O` here?
Answer: -5.518%

Question: How did the “Percent Effect” value turn out when `Cl.O=C1NCCCCC1NCc1csc(-c2ccc(F)cc2)n1` (stereo not given) was run?
Answer: -5.681%

Question: `CN(Cc1nnc(C2CC2)n1C)C1CCN(Cc2ccncc2)C1` (stereo not given) was tested. Which “Percent Effect” value did it give?
Answer: 97.4%

Question: How did the “Percent Effect” value turn out when `Cc1cc(S(=O)(=O)N2CC[C@@H](O)C2)c(Cl)cc1F` was run?
Answer: 1.456%

Question: With `CC(C)C1CN(S(=O)(=O)N(C)C)CCCN1Cc1ccc(F)cc1` (stereo not given) as the molecule, how does the “Percent Effect” value read?
Answer: 3.4%

Question: Which “Percent Effect” value does the source give for `O=C(C1CC1)N1CCC(C(=O)N2CCC(c3ccc(F)cc3)C2)CC1` (stereo not given) here?
Answer: -1.259%

Question: How did the “Percent Effect” value turn out when `O=S1(=O)NCC2(CCN(Cc3ccncc3)CC2)Oc2ncccc21` was run?
Answer: 130.7%

Question: For `CCCC(=O)N1CCC2(CC1)COC2`, which “Percent Effect” value is on record?
Answer: -43.8%

Question: For `Cc1ccc(CN2CCC3(CCN(Cc4ccncc4)CC3)CC2)cc1`, which “Percent Effect” value is on record?
Answer: -6.544%

Question: Which “Percent Effect” value does the source give for `Cn1cc(CN2CCO[C@H]3CN(Cc4ccsc4)C[C@H]32)cn1` here?
Answer: -4.934%

Question: For `Cc1ncsc1CCN(C)Cc1cc2n(n1)CCN(S(C)(=O)=O)C2`, which “Percent Effect” value is on record?
Answer: 0.3281%

Question: For `N#Cc1cccc(NC(=O)N[C@H](CO)Cc2ccc(O)cc2)c1`, which “Percent Effect” value is on record?
Answer: -17.39%

Question: For `Cn1cc(CN2CC[C@@H]3[C@@H](CCC(=O)N3CCc3c[nH]cn3)C2)cn1`, which “Percent Effect” value is on record?
Answer: 6.547%

Question: `CC(C)C(=O)N1CCCC(Cc2cccnc2)C1` (stereo not given) was tested. Which “Percent Effect” value did it give?
Answer: 104.6%

Question: `Cc1cnn(C2CCCN(C(=O)c3cc(-c4cccs4)n[nH]3)C2)c1` (stereo not given) was tested. Which “Percent Effect” value did it give?
Answer: -22.99%

Question: With `O=C(c1ccc[nH]1)N1CCc2ncc(Cn3cccn3)n2CC1` as the molecule, how does the “Percent Effect” value read?
Answer: 112.6%

Question: How did the “Percent Effect” value turn out when `CCOc1ccccc1N(C)C(=O)c1ccc(Cl)cn1` was run?
Answer: -0.6778%

Question: For `COCC(C)N1CCc2onc(-c3ccc(F)c(F)c3)c2C1` (stereo not given), which “Percent Effect” value is on record?
Answer: -3.283%

Question: Which “Percent Effect” value does the source give for `Cc1nn(C)c(C)c1CN(Cc1cccn1-c1ccccn1)C(C)C` here?
Answer: -9.247%

Question: For `O=C(CCc1ccccn1)NCC(O)c1ccc(Cl)cc1Cl` (stereo not given), which “Percent Effect” value is on record?
Answer: -3.695%

Question: How did the “Percent Effect” value turn out when `COCCOc1ccc(NC(=O)N(CCO)C2CC2)cn1` was run?
Answer: -3.493%

Question: With `CCS(=O)(=O)Nc1ccn(Cc2cccc(Cl)c2)n1` as the molecule, how does the “Percent Effect” value read?
Answer: -21.52%

Question: With `CC(=O)N1CCO[C@@H]2CN(S(=O)(=O)c3ccc(C)cc3)CC[C@@H]2C1` as the molecule, how does the “Percent Effect” value read?
Answer: 106.7%

Question: How did the “Percent Effect” value turn out when `CN(Cc1ccco1)C[C@H]1OC[C@@H]2CCN(Cc3ccccn3)C[C@@H]21.O=C(O)C(F)(F)F.O=C(O)C(F)(F)F.O=C(O)C(F)(F)F` was run?
Answer: 0.7755%

Question: `CCC(CC)c1cc(C(=O)N2CCN(C(C#N)C(C)C)CC2)on1` (stereo not given) was tested. Which “Percent Effect” value did it give?
Answer: -14.62%

Question: Which “Percent Effect” value does the source give for `Cc1ccc(CN2CCC(c3nnc(CN4CCCCC4)n3C)CC2)o1` here?
Answer: -6.981%

Question: With `O=C(CN1CCc2cncnc2C1)NC(c1ccccc1)C1CC1` (stereo not given) as the molecule, how does the “Percent Effect” value read?
Answer: 5.851%

Question: How did the “Percent Effect” value turn out when `Cc1ccc(C)c(NS(=O)(=O)c2cc3c(c(C(=O)O)c2)OCCO3)c1` was run?
Answer: 110.3%

Question: `Cc1ncc(CN(C)C2CCCN(CCc3ccccc3)C2)n1C` (stereo not given) was tested. Which “Percent Effect” value did it give?
Answer: -4.655%

Question: For `CCN1CCn2c(C)cnc2C12CCN(C(=O)c1ccco1)CC2.O=C(O)C(F)(F)F.O=C(O)C(F)(F)F`, which “Percent Effect” value is on record?
Answer: 97.51%

Question: For `CN(Cc1ccc(F)cc1)[C@@H]1CN(S(=O)(=O)N(C)C)C[C@H]1O`, which “Percent Effect” value is on record?
Answer: 124.5%

Question: Which “Percent Effect” value does the source give for `CCc1noc(CN(C)C(=O)C(C)(C)Oc2cccc(Cl)c2)n1` here?
Answer: 11.07%

Question: Which “Percent Effect” value does the source give for `CC(c1ccc(Cl)cc1)N1CCN(CCS(N)(=O)=O)CC1` (stereo not given) here?
Answer: -4.709%

Question: `Cn1ccnc1CN1CCC2(CC1)CN(CC1CC1)C(=O)CO2` was tested. Which “Percent Effect” value did it give?
Answer: -0.08379%

Question: For `Cc1nn(C)c(N(C)C)c1CNCc1cccnc1`, which “Percent Effect” value is on record?
Answer: 7.028%

Question: How did the “Percent Effect” value turn out when `Cc1ccsc1C(=O)NCc1cccnc1N(C)CCc1ccccn1` was run?
Answer: -9.716%

Question: `CO[C@H]1CNC[C@@H]1NC(=O)c1cc(C)nc2ccc(C)cc12` was tested. Which “Percent Effect” value did it give?
Answer: -4.766%

Question: How did the “Percent Effect” value turn out when `CCc1cnc(CN(C(C)=O)C2CCN(CCc3ccccc3)C2)o1` (stereo not given) was run?
Answer: 104.1%

Question: How did the “Percent Effect” value turn out when `COCCOC[C@]1(CNCc2cccc(OC)c2)C[C@@H](O)[C@@H](O)C1.Cl` was run?
Answer: 2.999%

Question: For `CN1CCC(N(C)C[C@H]2CC[C@@H](Cc3cccc(O)c3)O2)CC1`, which “Percent Effect” value is on record?
Answer: -5.981%

Question: How did the “Percent Effect” value turn out when `COCCC(=O)N(Cc1ccccn1)Cc1ccccc1C` was run?
Answer: 13.85%

Question: How did the “Percent Effect” value turn out when `CSc1ncccc1C(=O)N1CCC(c2nc3c(C)cccc3[nH]2)CC1` was run?
Answer: -2.536%

Question: `O=C(O)C(F)(F)F.O=C(c1nc2c(o1)CN(CC1CC1)C2)N1CCCC1` was tested. Which “Percent Effect” value did it give?
Answer: -4.032%

Question: How did the “Percent Effect” value turn out when `Cc1noc(C)c1CN1CCN(c2ccnc(-c3ccccc3)n2)CC1` was run?
Answer: 94.83%
